Compound activity from PubChem.
A selection: hits, their analogues and other compounds. The true share with any hit is near 6.6%.
KB-3-1 tox: kills parental KB-3-1 adenocarcinoma cells. Potency, µM (doses to about 46.1 µM), most hits filed as cytotoxic. KB-3-1 viability, CellTiter-Glo ATP luminescence, 72 h. 400,000 tested, 1.4% active. AID 1347075; further: on the % scale 0 is the no-effect control and ±100 the full control effect; nearly all actives have a fitted effect of over 60% in size
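Cytotoxicity in the drug-sensitive parental line KB-3-1 was scored as loss of CellTiter-Glo luminescence following 72 h incubation with compound. Values come from curve fitting of normalized concentration-response data.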
KB-V1 MDR tox: kills drug-selected multidrug resistant KB-V1 cells; KB-V1 MDR cells viability, CellTiter-Glo, 72 h; AID 1347076; Potency, µM (top dose mostly 46.1 µM), actives largely listed as cytotoxic; 400,000 tested, 3.4% active; further: on the % scale 0 is the no-effect control and ±100 the full control effect; nearly all actives have a fitted effect of over 60% in size
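qHTS viability screen in drug-selected KB-V1 MDR cells: 72 h compound treatment at 37 degrees C, ATP luminescence end point.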
MCF10A rerep: DNA re-replication induction in MCF 10a cells; MCF 10A DNA re-replication, Hoechst nuclear intensity, 48 h; Potency, µM (highest dose often 46.1 µM), without a hit: at the highest dose activity, positive = re-replication, actives largely listed as activators; 350,000 tested, 2.9% active; AID 624296; further: % of control where 0% means no effect; nearly all actives have a fitted effect of over 50% in size
SW480 rerep: induces DNA re-replication in SW480 colon adenocarcinoma cells. SW480 DNA re-replication, Hoechst DNA content imaging, 48 h. Potency, µM (titrated, usually from 46.1 µM), for inactives: at the top dose re-replication activation, usual class: activators. 340,000 tested, 1.8% active; further: % of control where 0% means no effect; nearly all actives have a fitted effect of over 55% in size
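Image-based read-out: total Hoechst fluorescence of nuclei (405 nm excitation, 500-530 nm emission), with hits raising the fraction of high-intensity nuclei. SW480 colon cells incubated 48 hr with compounds at 37 C.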
RGS4 inh: inhibitors of human regulator of G protein signaling 4 | P49798 | Transcreener GDP fluorescence polarization, RGS4-accelerated GTP hydrolysis | Potency, µM (series often up to 114 µM), inactives show at the top dose activity change, negative = inhibition, most hits filed as inhibitors | 390,000 tested, 0.039% active; further: on the % scale 0 is the no-effect control and ±100 the full control effect; nearly all actives have a fitted effect of over 75% in size
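MLSMR compounds (23 nl, pin-transferred) preincubated 10 min at room temperature with a 500nM (2x) first reagent, then RGS4 at 900nM (2x) plus Transcreener GDP mix added; fluorescence polarization (620/688 nm) read before and after 90 min at 30 °C.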
TSG101-PTAP inh: blocks PTAP/TSG101 interaction to inhibit HIV-1 budding | Q99816 | Fluorescence polarization, FITC-PTAP peptide / Tsg101 binding | Potency, µM (doses to about 115 µM), without a hit: at the highest dose activity change, negative = inhibition, most hits filed as inhibitors | 340,000 tested, under 10 active; active means well fitted inhibition curve with a large enough effect in the main read-out, with a control signal flat, not every such curve was filed as active; inconclusive means small, poorly fitted or top-dose-only effect, or effect the other way, or a change in a side signal; inactive means no such curve, though single readings can be large or run the other way; further: % of control where 0% means no effect
Target sequence (Q99816 whole entry, looked up): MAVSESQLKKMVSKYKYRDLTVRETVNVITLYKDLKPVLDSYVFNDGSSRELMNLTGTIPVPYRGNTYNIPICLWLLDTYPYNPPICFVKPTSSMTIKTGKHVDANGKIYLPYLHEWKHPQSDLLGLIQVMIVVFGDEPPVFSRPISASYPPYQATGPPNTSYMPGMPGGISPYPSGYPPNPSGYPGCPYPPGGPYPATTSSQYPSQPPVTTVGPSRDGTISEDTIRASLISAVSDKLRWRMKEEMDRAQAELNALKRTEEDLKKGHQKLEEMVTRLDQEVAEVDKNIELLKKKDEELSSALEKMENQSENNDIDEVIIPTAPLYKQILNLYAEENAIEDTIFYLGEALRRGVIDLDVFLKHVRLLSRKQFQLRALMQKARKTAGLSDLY
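Steps: Tsg101 binding domain dispensed (10 uM final), compounds pinned in DMSO, FITC-labeled PTAP-motif peptide added (50 nM final); after 20 min binding at room temperature, polarization measured.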
Starred values were filed as active, the others as inactive; i = inactive; u = inconclusive; x = no result given; [ ] = dose if it differs, or a comment. Unless noted, the call rests on the fitted dose curve; in most records, active means well fitted curve in the direction sought with a large enough effect; inconclusive means small, poorly fitted or top-dose-only effect, or another doubt; inactive means no such curve, though single readings can be large; an effect the other way counts as inactive or inconclusive. Potency means the concentration at half of the fitted maximal effect.

SMILES	KB-3-1 tox	KB-V1 MDR tox	MCF10A rerep	SW480 rerep	RGS4 inh	TSG101-PTAP inh
COc1ccc(C)cc1NC(=O)NC(C)c1c(-n2cccc2)sc(C)c1C (centres undefined)	x	x	x	x	21%	x
O=C(NCC(=O)N1CCN(C(c2ccccc2)c2ccccc2)CC1)c1ccccc1Br	u	i	x	x	x	x
CC1=C(C(=O)OCc2ccc3c(c2)OCO3)C(c2ccc(F)cc2)NC(=O)N1 (centres undefined)	15µM*	8.2µM*	2%	-1%	17%	-4%
CCCCn1c(SCC(=O)Nc2ccccc2C(F)(F)F)nc2ccsc2c1=O	i	2.6µM*	10%	1%	-14%	-4%
C[n+]1c(/C=C/c2ccnc3ccccc23)cc(/C=C/c2ccnc3ccccc23)c2ccccc21	i	i	x	x	x	x
CC(=O)c1sc(-c2ccccc2)cc1NS(=O)(=O)c1ccccc1	i	i	-13%	3%	5%	-2%
O=C(COC(=O)c1c2c(nc3ccccc13)/C(=C/c1ccco1)CC2)NC1CCCC1	i	16µM*	7.3µM*	13µM*	u	0%
O=C(CSc1ncnc2sc3c(c12)CCCC3)NC1CCS(=O)(=O)C1 (centres undefined)	i	9.2µM*	6%	1%	-5%	-4%
Cc1cc(C(=O)CN2C(=O)C(=O)N(Cc3ccccc3)C2=O)c(C)n1Cc1ccccc1	i	21µM*	14%	-3%	-30%	2%
Cc1cccc2sc(N(CCCN(C)C)C(=O)CN3C(=O)c4ccccc4C3=O)nc12	i	i	-2%	2%	-1%	-2%
COc1cccc(CNC(=O)Cc2csc3ccccc23)c1OC	x	x	x	x	-5%	x
COc1ccc(/C=C/C(=O)Oc2cc(O)cc(O)c2)cc1	i	i	u	-1%	5%	-2%
Nc1c(C(=O)Nc2nc3ccccc3s2)sc2nc(-c3cccs3)ccc12	8.2µM*	i	4.1µM*	u	u	u
CCc1cccc(C)c1NC(=O)CN1C(=O)c2c(c3ccccc3n2C)C1c1ccc(OC)cc1 (centres undefined)	i	i	x	x	-22%	x
Cc1nc(-c2ccccc2)sc1CCNS(=O)(=O)c1ccc(Br)cc1	u	21µM*	x	x	-8%	x
CCCN1CNc2c(c(=O)[nH]c(=S)n2CCc2cccc(Cl)c2)C1	x	x	x	x	5%	x
C#CC(=O)N(c1ccc(OC)cc1OC)C(C(=O)NC1CCCC1)c1cccs1 (centres undefined)	i	i	u	u	u	0%
CCOc1ccc(CNCc2c(C(=O)O)n(Cc3ccc(OC)cc3)c3ccccc23)cc1	u	i	x	x	23%	x
COc1ccccc1C1(CCNC(C)c2cccs2)CCOC(C(C)C)C1 (centres undefined)	i	u	u	14%	-5%	-1%
Cc1sc2ncn(CC(=O)Nc3cccc(C(F)(F)F)c3)c(=O)c2c1S(=O)(=O)N1CCN(C)CC1	i	i	x	x	0%	x
Cc1ccc(NC(=O)CN(C)CC(=O)Nc2ccc(F)c(Cl)c2)cc1	i	i	21µM*	-4%	1%	-4%
CCN(C(=O)c1cc2c(=O)n3cccc(C)c3nc2n1CCCOC)C1CCCCC1	i	u	18µM*	29µM*	20%	-4%
Cc1ccc(C(=O)Nc2cccc(C(=O)NCc3ccccc3)c2)cc1	8.2µM*	4.6µM*	u	2%	6%	-1%
O=C(c1cccs1)N1CCC(c2nc(-c3ccc(S(=O)(=O)N4CCOCC4)cc3)no2)CC1	16µM*	5.8µM*	17%	-5%	18%	-7%
COC(=O)C1=C[C@@H](C(=O)OC)[C@@H]2C3=C(C(=O)[C@@]2(C)NC(=O)c2ccccc2)[C@H](C)[C@@H]2C(=O)N(c4ccccc4)C(=O)[C@@H]2[C@@H]3C1	x	x	x	x	23%	x
CCOc1cc(C=C(C#N)C#N)ccc1Oc1ccc([N+](=O)[O-])cn1	i	i	0%	17%	-45%	2%
COc1ccc(NC(=O)C(C)n2c(C)c3cnn(-c4ccccc4)c(=O)c3c2C)cc1Cl (centres undefined)	i	i	x	x	3%	x
COc1ccc(N(C(=O)c2ccccc2C)S(=O)(=O)c2ccc(C)cc2)cc1	i	i	x	x	-7%	x
